Screening data from PubChem BioAssay.
Vaccinia Venus = vaccinia inhibition (Venus reporter). Vaccinia virus Venus reporter expression, fluorescence. 0.46% of 330,000 active. Potency, µM (highest dose often 36.5 µM), most hits filed as inhibitors; calls by dose curve; tested in A549 cells; note: nearly all actives have a fitted effect of over 30% in size
NS1 inh = blocks influenza NS1 protein function; AID 2326; Potency, µM (doses to about 46.1 µM); 0.4% of 270,000 active; calls by dose curve; note: actives are rising curves; nearly all actives have a fitted effect of over 50% in size
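S. cerevisiae expressing influenza A NS1, grown in glucose, washed, then diluted 1:100 into pH 6.0 -URA galactose medium with 23 nl compound. Growth recovery read as OD600; NS1-free strain serves as control.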
Vaccinia mCherry = inhibitors of vaccinia virus infection (mCherry reporter signal). Vaccinia virus mCherry reporter infection, fluorescence. Potency, µM (titrated, usually from 36.5 µM), actives largely listed as inhibitors. 0.63% of 310,000 active. AID 720579; calls by dose curve; tested in A549 cells; note: nearly all actives have a fitted effect of over 35% in size
Pf growth 48h = inhibits P. falciparum growth in the first generation, 48 h | P. falciparum luciferase growth in erythrocytes, 48 h | Potency, µM (titrated, usually from 28.7 µM), usual class: inhibitors | 5.9% of 310,000 active
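Luciferase-expressing P. falciparum in infected erythrocytes (2% hematocrit, 0.1% parasitemia final) in RPMI 1640/0.5% Albumax were exposed to compound for 48 hours at 37 C, 5% CO2; growth read as luminescence.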
HCV inh = blocks hepatitis C virus; Huh7.5.1 HCVcc-Cre infection, luciferase reporter, 44 h; Potency, µM (doses to about 41.8 µM), actives largely listed as inhibitors; 3.4% of 340,000 active
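1,000 cells/well; 4 h culture; + compound; + HCVcc-Cre (~0.5 moi); 44 h; luciferase substrate, RT 15 min; read 15 sec.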
Pf growth 96h = P. falciparum growth inhibition at 96 hours; P. falciparum luciferase reporter growth, 96 h; Potency, µM (series often up to 28.7 µM), hits mostly inhibitors; 6.9% of 320,000 active
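P. falciparum expressing integrated firefly luciferase grown in erythrocytes (2% hematocrit, 0.05% parasitemia final) with compounds for 96 hours at 37 C, 5% CO2. Growth inhibition read as loss of luminescence after adding luciferase detection reagent.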
Large screens that a line does not name were inactive; ! = a repeat was not active. A selection: hits, their analogues and other compounds. The true share with any hit is near 11%. Unless noted, calls come from the whole dose curve; as a rule, active = well fitted inhibition curve with a large enough effect; inconclusive = small, poorly fitted or top-dose-only effect, or another doubt; inactive = no such curve, though single readings can be large or run the other way.

CCCc1c(OCCCCc2nn[nH]n2)ccc(C(C)=O)c1O	Pf growth 48h inconclusive, Pf growth 96h 10.7µM!
CSc1ccc(/C=C/C(=O)c2ccc(O)cc2)cc1	Vaccinia Venus inconclusive, Vaccinia mCherry 11µM, Pf growth 96h inconclusive
CCOC(=O)N1CCc2c(sc(NC(=O)C3=COCCO3)c2C(N)=O)C1	Vaccinia Venus inconclusive, Vaccinia mCherry inconclusive, Pf growth 48h inconclusive, Pf growth 96h inconclusive (no result: HCV inh)
COC(=O)c1cc2c(ccn2-c2ccc(F)cc2)n1Cc1ccc(OC(C)=O)cc1	NS1 inh inconclusive, Pf growth 48h inconclusive, HCV inh 8.91µM, Pf growth 96h inconclusive
COC(=O)C1=C(c2ccc(OCc3ccccc3)cc2)C[C@@H]2CC[C@H]1N2C(=O)NCc1ccccc1C(F)(F)F	Vaccinia Venus inconclusive (no result: NS1 inh, Pf growth 48h, HCV inh, Pf growth 96h)
CCC(C)n1c(SCc2ccc([N+](=O)[O-])cc2)nc2ccsc2c1=O (stereo not drawn)	Pf growth 48h inconclusive, HCV inh 10µM
NC1=NC(=O)/C(=C\c2cccnc2)S1	Pf growth 96h 9.28µM (no result: Vaccinia Venus, NS1 inh, Vaccinia mCherry)
COc1ccccc1CNC(=O)CN(C)CC(=O)Nc1ccc(F)c(F)c1F	none (no result: Vaccinia Venus, NS1 inh, Vaccinia mCherry, Pf growth 48h, Pf growth 96h)
C=CCOn1c(=O)c(-c2cc3ccccc3o2)[n+]([O-])c2ccccc21	Pf growth 48h inconclusive, Pf growth 96h inconclusive
CN(C)c1ccc(N2CN=C3SCC(=O)N3C2)cc1	Pf growth 48h 1.47µM, Pf growth 96h inconclusive
CC(C(=O)OCC(=O)c1ccc([N+](=O)[O-])cc1)N1C(=O)C2C3C=CC(C3)C2C1=O (stereo not drawn)	none
Cc1cc(C(=O)CN2C(=O)NC(C)(c3ccc(F)c(F)c3)C2=O)c(C)n1C1CC1 (stereo not drawn)	none (no result: NS1 inh, Pf growth 48h, HCV inh, Pf growth 96h)
O=C(NNC(=O)c1cccc2ccccc12)c1ccccc1O	Pf growth 48h inconclusive, HCV inh inconclusive, Pf growth 96h inconclusive (no result: Vaccinia Venus, Vaccinia mCherry)
COC(CN(C)C(C(=O)NC1CCCCC1)c1ccccc1)OC (stereo not drawn)	none (no result: NS1 inh)
Cc1c(Cl)cccc1Nc1ncccc1C(=O)O	none
O=C(N/N=C/c1ccc(F)cc1)c1ccc(OCc2ccccc2)cc1	Pf growth 48h inconclusive (no result: Vaccinia Venus, Vaccinia mCherry)
CCNC(=O)N(C)c1nncnc1C(=O)NC	none
CSc1ncccc1C(=O)OCCCC(=O)c1ccc(F)cc1	none (no result: NS1 inh, Pf growth 48h, Pf growth 96h)
COc1ccc(/C=C2\C(=O)NC(=S)N2C(=O)c2ccc(C)cc2)cc1	Pf growth 96h 7.38µM
Cc1cc(C(=O)Nc2cccnc2)on1	none
CCOC(=O)N1CCN(C(=O)Cc2ccc(-n3c(=O)[nH]c4ccccc4c3=O)cc2)CC1	Pf growth 96h 9.28µM
CCCCCC[N+](C)(C)CCSSCC[N+](C)(C)CCCCCC	none (no result: Vaccinia Venus, Vaccinia mCherry)
CCc1n[nH]c(=S)n1/N=C/c1ccc(-c2ccc(Br)cc2)o1	none (no result: Vaccinia Venus, NS1 inh, Vaccinia mCherry, Pf growth 48h, Pf growth 96h)
COc1cc(OC)c2c(-c3ccccc3)cc(=O)oc2c1C(CCN1CCOCC1)c1ccc2c(c1)OCO2 (stereo not drawn)	Vaccinia Venus inconclusive, Vaccinia mCherry inconclusive (no result: NS1 inh, Pf growth 48h, Pf growth 96h)
Cc1cc(C)c(C#N)c(Sc2nnnn2-c2ccccc2)n1	Pf growth 96h 2.33µM
CCOC(=O)c1c(C)n(C)c2cc(Br)c(C)cc12	Vaccinia mCherry inconclusive, HCV inh 8.9µM (no result: Pf growth 48h)
O=C(NC(=S)Nc1nc(-c2ccccc2)cs1)c1cncc(Br)c1	Vaccinia Venus inconclusive, Vaccinia mCherry inconclusive, Pf growth 48h inconclusive, Pf growth 96h inconclusive
Cc1ccccc1-n1nnnc1Sc1nnnn1-c1ccccc1	Vaccinia Venus inconclusive, Pf growth 48h 8.28µM, HCV inh inconclusive (no result: Vaccinia mCherry, Pf growth 96h)
COc1ccc(CCNC(=O)C2CCN(C(=O)c3ccc(OC)c(OC)c3)CC2)cc1	HCV inh inconclusive, Pf growth 96h inconclusive
Cc1cc(C(c2nnnn2Cc2ccccc2)N2CCOCC2)c(C)n1-c1ccc2c(c1)OCO2 (stereo not drawn)	Pf growth 48h 9.3µM
OCCNCc1cc(Br)ccc1OCc1ccc(Cl)cc1Cl	Vaccinia Venus inconclusive, Pf growth 48h inconclusive, HCV inh 11µM (no result: Vaccinia mCherry)
CCOC(=O)NN1C(=O)c2ccccc2NC1c1cccnc1 (stereo not drawn)	Pf growth 96h inconclusive (no result: Vaccinia Venus, NS1 inh, Vaccinia mCherry)
CCCC(C)C1(CC)C(=O)NC(=Nc2ccccc2OC)NC1=O (stereo not drawn)	Pf growth 96h 10µM (no result: Vaccinia Venus, Vaccinia mCherry)
